Here are results for 29 molecules from ChEMBL document CHEMBL1157539, “Thousands of chemical starting points for antimalarial lead identification” (Nature, 2010).

In the test the test system is Plasmodium falciparum. Description: GSK_TCMDC: Inhibition of Plasmodium falciparum Dd2 in whole red blood cells, using parasite LDH activity as an index of growth. Test compounds present at 2uM. In kind it is functional.
The molecule `CN1CCC(NCc2ccc(-c3cnc(NCc4ccccc4)nc3)cc2)CC1.O=C(O)C(F)(F)F` displayed an Inhibition of 64%. Consider `Nc1nc(N)c2cc(NC(=O)c3ccc(Cl)c(Cl)c3)ccc2n1`, for which the Inhibition is 83%. As for `CCCCCN1CCCC(NS(=O)(=O)c2ccc(C(=O)Nc3ccc(C(F)(F)F)cc3)cc2)C1.O=C(O)C(F)(F)F` (centres undefined), the Inhibition stood at 20%. With `COc1ccc(Cl)cc1N1CCN(CCCNC(=O)c2ccc(-c3nc4cc5ccccc5cc4[nH]3)c(F)c2)CC1` the figure was 62%; with `COc1ccc(CNC(=O)NC2CCN(c3ccnc(Nc4ccc(F)cc4)n3)C2)cc1` (centres undefined), 78%; with `CN(C)CCCNC(=O)c1ccccc1Sc1ccccc1C#N.Cl`, 3%. With `Cc1cccc2nc(-c3ccc(-c4ccc(CNCCc5ccncc5)cc4)cc3)[nH]c12.O=C(O)C(F)(F)F` the figure was 98%. With `CCCCNC(=O)[C@H](CC1CCCCC1)NC(=O)c1ccc(O)c(-c2ccc(Cl)c(Cl)c2)c1` the figure was 99%.

With `O=C(NC1CC1)c1ccc(N2CCN(Cc3ccc(Cl)cc3)CC2)nc1.O=C(O)C(F)(F)F`, the Inhibition is 81%.

In the case of `O=C(/C=C/c1ccc(Cl)c(Cl)c1)NC1CCC(CN2CCC(c3nc4cccnc4[nH]3)CC2)CC1` (centres undefined), the Inhibition stood at 2%. With `Cc1cc(N[C@@H](Cc2ccccc2)C(=O)Nc2ccccc2)nc(NCCc2ccccc2)n1.O=C(O)C(F)(F)F` the figure was 87%. With `CCN1CCC(N2CCC(C(=O)Nc3cccc(-c4cccc(Cl)c4)c3)CC2)CC1` the figure was 82%; with `N#Cc1cncc(-c2nc3c(N4CCCC(N)C4)cccc3n2CCNCc2ccccc2)c1.O=C(O)C(F)(F)F` (centres undefined), 1%. With `Cc1c(C(=O)N2CCCC(C(F)(F)F)C2)sc2cccc(F)c12` (centres undefined) the figure was 89%; with `CCN1C(c2ccc(Cl)cc2)C(CNCc2ccccc2O)CC1(C)CO` (centres undefined), 99%; with `CNC(=O)NC1=NC(C)(C)N(OCCCOc2cc(Cl)c(Cl)cc2Cl)C(N)=N1`, 2%. The molecule `CCC(=O)N(c1ccccc1)C1CCN(CCCC(NC(=O)c2cc(C(F)(F)F)cc(C(F)(F)F)c2)c2ccc(Cl)c(Cl)c2)CC1` (centres undefined) gave an Inhibition of 57%. With `CC(C)(C)c1ccc(-c2cc3c(ccc4nc(N)nc(N)c43)[nH]2)cc1` the figure was 100%; with `Cl.Nc1nc(Nc2cccc(O)c2)nc2ccccc12`, 79%. In the case of `Cc1nnsc1C(=O)Nc1ccc(-c2ccc(-c3nc4cccc(C)c4[nH]3)s2)cc1`, the Inhibition turned out to be 61%. For `Oc1ccc(C=NNC(S)=Nc2cccc3ccccc23)c(O)c1`, the Inhibition is 72%. With `C=CCOC(=O)N1CCC(CNCc2cccc(-c3cccc(-c4nc5ccccc5[nH]4)c3)c2)C1.O=C(O)C(F)(F)F` (centres undefined) the figure was 46%; with `CS(=O)(=O)NCCCNCc1ccc(-c2cccc(-c3nc4cc(F)ccc4[nH]3)c2)cc1.O=C(O)C(F)(F)F`, 1%.

On to `CCN(CC)CCN(Cc1ccc(-c2ccc(C(F)(F)F)cc2)cc1)C(=O)Cn1c(CCc2c(F)cccc2F)nc(=O)c2ccccc21.O=C(O)C(O)C(O)C(=O)O`, for which the Inhibition is 61%. `CN1CCN(c2ccnc3ccc(NC(=O)c4ccc(Cl)c(Cl)c4)cc23)CC1` yielded an Inhibition of 64%. With `O=C(/C=C/c1ccc(Cl)c(Cl)c1)NCCCCCN1CCCN(C(=O)Nc2ccc(Cl)cc2)CC1` the figure was 0%; with `N#Cc1ccc(N(CCOc2ccc(Cl)c(F)c2)Cc2ccccc2C(F)(F)F)cc1C(F)(F)F`, 43%. In the case of `C=C(C)Cn1cc(C2CCN(CCCCNC(=O)c3sc(-c4ccc(Cl)cc4Cl)nc3CO)CC2)c2ccccc21`, the Inhibition turned out to be 19%. `COc1nc2c(N3CCN(CCNCc4ccc5c(n4)NC(=O)CO5)CC3)ccnc2cc1F.Cl` displayed an Inhibition of 9%.

As a reminder, the Inhibition is the percentage by which the read-out fell short of the control. Read a low Inhibition as little suppression.
